PubChem BioAssay (NCI)
About 79,000 compounds went through this panel and 15% of them were active in at least one assay; those are over-represented in the sample as a whole. Values without a mark were called inactive. Active and inactive are the calls of the source. No stated cut-off is given here; in the data, active means growth inhibition above about 70%; inactive means the rest.

How the values were obtained:
[1] = NCI Yeast Anticancer Drug Screen. Data for the wt1 strain (AID 149);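 further: 0% = growth of vehicle-treated wt1 cultures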; conditions: S. cerevisiae wt1 strain (SPY 50644) growth inhibition, active compounds read high
Method in brief: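 Using yeast strain wt1, compound-induced growth inhibition was determined against vehicle-treated cultures.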

[2] = NCI Yeast Anticancer Drug Screen. Data for the rad50EPP+ strain (AID 151);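 further: 0% = growth of vehicle-treated control cultures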; conditions: S. cerevisiae rad50 mutant strain, active compounds read high
Method in brief: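 Genetically defined yeast (rad50EPP+, DNA damage repair alteration) is grown with compound, and inhibition of growth is expressed relative to vehicle-treated controls.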

[3] = NCI Yeast Anticancer Drug Screen. Data for the mgt1 strain (AID 153); conditions: S. cerevisiae mgt1 mutant growth inhibition, active compounds read high
Method in brief: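 In the mgt1 strain, test compounds were added and growth inhibition was determined relative to vehicle-treated controls.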

[4] = NCI Yeast Anticancer Drug Screen. Data for the rad50 strain (AID 155);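 further: 0% = growth of vehicle-only cultures of the same strain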; conditions: S. cerevisiae rad50 strain growth inhibition, active compounds read high
Method in brief: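 Relative growth inhibition (compound vs vehicle) was measured in yeast with a defined repair-gene alteration.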

[5] = NCI Yeast Anticancer Drug Screen. Data for the mec2-1 strain (AID 157); conditions: S. cerevisiae mec2-1 strain, active compounds read high
Method in brief: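 Each compound was tested on mec2-1 yeast, a strain altered in DNA damage repair or cell cycle control. Growth inhibition is reported relative to vehicle.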

[6] = NCI Yeast Anticancer Drug Screen. Data for the rad14 strain (AID 159);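 further: 0% = growth of vehicle-treated control cultures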; conditions: S. cerevisiae rad14 strain growth inhibition, active compounds read high
Method in brief: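 Screen for anticancer potential: a yeast strain altered in DNA damage repair is grown with compound, and reduced growth is quantified against vehicle controls.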

[7] = NCI Yeast Anticancer Drug Screen. Data for the sgs1 mgt1 strain (AID 161);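 further: 0% = growth of cultures given vehicle only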; conditions: S. cerevisiae sgs1 mgt1 strain, active compounds read high
Method in brief: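 Test agents were incubated with a DNA-repair-mutant yeast strain. Growth was then read and compared against vehicle-treated controls.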

[8] = NCI Yeast Anticancer Drug Screen. Data for the CLN2oe strain (AID 163);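 further: 0% = growth of vehicle-only control cultures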; conditions: S. cerevisiae CLN2oe strain, active compounds read high
Method in brief: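 First, the altered yeast strain was treated with each compound; second, its growth was measured; finally, inhibition was derived by comparison with vehicle controls.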

[9] = NCI Yeast Anticancer Drug Screen. Data for the cln2 rad14 strain (AID 165);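 further: 0% = growth equal to vehicle treated cultures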; conditions: S. cerevisiae cln2 rad14 strain, active compounds read high
Method in brief: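 Test compounds were added to cln2 rad14 yeast cultures; inhibition of growth was then determined by comparison with vehicle treatment.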

[10] = NCI Yeast Anticancer Drug Screen. Data for the bub3 strain (AID 167); conditions: S. cerevisiae bub3 mutant strain, active compounds read high
Method in brief: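 Screening used yeast with an engineered genetic alteration affecting cell cycle control. Compound-exposed cultures were compared with vehicle cultures, and reduced growth was taken as inhibition.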

[11] = NCI Yeast Anticancer Drug Screen. Data for the wt2 strain (AID 169);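 further: 0% = growth of vehicle-treated yeast cultures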; conditions: S. cerevisiae wt2 strain growth inhibition, active compounds read high
Method in brief: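 The panel's yeast strains carry defined changes in DNA repair or cell cycle genes. Each strain is grown with compound, and growth loss is scored relative to vehicle.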

[12] = NCI Yeast Anticancer Drug Screen. Data for the sgs1 strain (AID 173);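 further: 0% = growth of vehicle-only control cultures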; conditions: S. cerevisiae sgs1 mutant, active compounds read high
Method in brief: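 Vehicle-treated cultures served as reference for growth inhibition of a yeast strain altered in DNA damage repair or cell cycle control after compound exposure.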

[13] = NCI Yeast Anticancer Drug Screen. Data for the mlh1 rad18 strain (AID 175); conditions: S. cerevisiae mlh1 rad18 strain growth inhibition, active compounds read high
Method in brief: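 Inhibition values reflect reduced growth of mutant yeast versus vehicle-treated controls following compound exposure; the mutations affect DNA damage repair.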

[14] = NCI Yeast Anticancer Drug Screen. Data for the rad18 strain (AID 177); conditions: S. cerevisiae rad18 mutant growth inhibition, active compounds read high
Method in brief: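 Steps: expose repair-mutant yeast to compound; measure growth; express as inhibition relative to vehicle control.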

[15] = at 5.0 µM (retest, dose inferred, filed as 0.5)
[16] = at 50.0 µM (retest, dose inferred, filed as 5.0)

Q: Which results are given for CN(C)CCC(C(=O)C(Br)Br)(c1ccccc1)c1ccccc1?
A: growth inhibition ([1]; at 1.2 µM): -2%; growth inhibition ([1]; at 3.7 µM): -1%; growth inhibition ([1]; at 11.0 µM): 26%; growth inhibition ([1]; at 33.0 µM): 98% (active); growth inhibition ([1]; at 100.0 µM): 99% (active); growth inhibition ([2]; at 1.2 µM): -2%; growth inhibition ([2]; at 3.7 µM): -5%; growth inhibition ([2]; at 11.0 µM): -1%; growth inhibition ([2]; at 33.0 µM): 21%; growth inhibition ([2]; at 100.0 µM): 72% (active); growth inhibition ([3]; at 1.2 µM): -1%; growth inhibition ([3]; at 3.7 µM): 0%; growth inhibition ([3]; at 11.0 µM): 96% (active); growth inhibition ([3]; at 33.0 µM): 99% (active); growth inhibition ([3]; at 100.0 µM): 99% (active); growth inhibition ([4]; at 1.2 µM): 0%; growth inhibition ([4]; at 3.7 µM): 12%; growth inhibition [4, 15]: 16%; growth inhibition ([4]; at 11.0 µM): 82% (active); growth inhibition ([4]; at 33.0 µM): 99% (active); growth inhibition [4, 16]: 99% (active); growth inhibition ([4]; at 50.0 µM): 98.8% (active); growth inhibition ([4]; at 100.0 µM): 99% (active); growth inhibition ([5]; at 1.2 µM): 3%; growth inhibition ([5]; at 3.7 µM): 2%; growth inhibition [5, 15]: 16%; growth inhibition ([5]; at 11.0 µM): 96% (active); growth inhibition ([5]; at 33.0 µM): 99% (active); growth inhibition [5, 16]: 38%; growth inhibition ([5]; at 50.0 µM): 99.3% (active); growth inhibition ([5]; at 100.0 µM): 100% (active); growth inhibition ([6]; at 1.2 µM): 7%; growth inhibition ([6]; at 3.7 µM): 30%; growth inhibition ([6]; at 11.0 µM): 95% (active); growth inhibition ([6]; at 33.0 µM): 99% (active); growth inhibition ([6]; at 100.0 µM): 99% (active); growth inhibition [7, 15]: 40%; growth inhibition [7, 16]: 99% (active); growth inhibition ([7]; at 50.0 µM): 97.3% (active); growth inhibition ([8]; at 1.2 µM): 0%; growth inhibition ([8]; at 3.7 µM): 12%; growth inhibition ([8]; at 11.0 µM): 74% (active); growth inhibition ([8]; at 33.0 µM): 99% (active); growth inhibition ([8]; at 100.0 µM): 98% (active); growth inhibition [9, 15]: 19%; growth inhibition [9, 16]: 99% (active); growth inhibition ([9]; at 50.0 µM): 99.1% (active); growth inhibition ([10]; at 1.2 µM): -6%; growth inhibition ([10]; at 3.7 µM): 0%; growth inhibition [10, 15]: -69%; growth inhibition ([10]; at 11.0 µM): 94% (active); growth inhibition ([10]; at 33.0 µM): 99% (active); growth inhibition [10, 16]: 98% (active); growth inhibition ([10]; at 50.0 µM): 99.5% (active); growth inhibition ([10]; at 100.0 µM): 99% (active); growth inhibition ([11]; at 1.2 µM): 0%; growth inhibition ([11]; at 3.7 µM): 2%; growth inhibition ([11]; at 11.0 µM): 73% (active); growth inhibition ([11]; at 33.0 µM): 99% (active); growth inhibition ([11]; at 100.0 µM): 99% (active); growth inhibition ([12]; at 1.2 µM): -1%; growth inhibition ([12]; at 3.7 µM): 17%; growth inhibition ([12]; at 11.0 µM): 94% (active); growth inhibition ([12]; at 33.0 µM): 99% (active); growth inhibition ([12]; at 100.0 µM): 99% (active); growth inhibition [13, 15]: 33%; growth inhibition [13, 16]: 99% (active); growth inhibition ([13]; at 50.0 µM): 99% (active); growth inhibition ([14]; at 1.2 µM): 2%; growth inhibition ([14]; at 3.7 µM): 11%; growth inhibition ([14]; at 11.0 µM): 88% (active); growth inhibition ([14]; at 33.0 µM): 99% (active); growth inhibition ([14]; at 100.0 µM): 99% (active)
